Laboratory results taken from PubChem BioAssay (NCATS).
Records with an inconclusive call do not appear. Active and inactive are the calls of the source. Calls come from the whole dose curve; as a rule, active = well fitted cell-killing curve with a large enough effect; inconclusive = small, poorly fitted or top-dose-only effect; inactive = flat fitted curve, though single readings scatter. Bridge positions count the residues as written; N and C are the ends. Square brackets hold non-standard residues; d marks the D form. Side chains are listed from the residue outwards. Peptide text beside a SMILES is read from it. * marks the point of attachment. Phg(4-OMe) = COc1ccc([C@H](N)C(=O)O)cc1; d(aIle) = CC[C@H](C)[C@@H](N)C(=O)O; d(aThr) = C[C@@H](O)[C@@H](N)C(=O)O; NMeF = CN[C@@H](Cc1ccccc1)C(=O)O; Isobutyryl = CC(C)C(=O)*; Hexanoyl = CCCCCC(=O)*

Experiment: KB-3-1 Cancer Cell Toxicity qHTS against the NCATS CANVASS Library (AID 1347366); note: nearly all actives have a fitted effect of over 75% in size
Details: KB-3-1 viability, CellTiter-Glo luminescence, 72 h; series mostly up to 46.1 µM; activity change, negative = cytotoxicity: at the top concentration; outcome: at the top concentration
Excerpt: Natural products and their derivatives continue to be wellsprings of nascent therapeutic potential. However, many laboratories have limited resources for biological evaluation, leaving their previously isolated or synthesized compounds largely or completely untested. To address this issue, the Canvass library of natural products was assembled (https://tripod.nih.gov/canvass), in collaboration with academic and industry researchers, for quantitative high-throughput screening (qHTS) across a diverse set of cell-based and biochemical assays. The pure (>85% purity by liquid chromatography/mass spectrometry [LC/MS]) Canvass library of 346 natural products were submitted by 45 academic laboratories and companies around the world. We collected pure natural products to circumvent deconvolution and structure elucidation due to time and resource limitations. The library was formatted into 1536-well plates and evaluated in 50 qHTS (in an 11-pnt concentration series) bioassays with broad scope of disease-relevant mechanisms. The resulting data set from 50 different assays was then systematically analyzed to identify overall trends and specific natural products with interesting biological activities. Reported herein are the results of each individual qHTS and their corresponding assay protocol. […] National Center for Advancing Translational Sciences (NCATS), Rockville, MD National Institute of Health (NIH), Bethesda, Maryland
Cancer Cell Toxicity qHTS protocol 1. In a 1536 well, tissue culture treated white solid bottom plates (Corning 7494), 5 uL of KB-3-1 cell solution (final concentration of 500 cells / well) was dispensed using the Multidrop Combi dispenser (Thermo Fisher Scientific) into columns 3-48, rows 1-32. DMEM + 10% FBS + 100 U/mL penicillin / 100ug/mL streptomycin media solution was dispensed into column 1-2, row 1-32 also using the Multidrop Combi dispenser. 2. Control and Compounds were pin transferred (~23nL volume) to the assay plates via Wako Pin-tool (Wako Automation, Richmond VA) equipped with a 1536 pin head. The compounds were transferred to columns 5-48 resulting in a final concentration ranging from 0.17 nM to 103 uM. Dose response titration of Bortezomib was pin transferred into column 3, rows 1-32 (2mM; 1:2 dilution; 16 points; n = 2) resulting to a final concentration range of 0.3nM - 9.2uM. 3. The assay plates were further incubated in the at 37C, 5% CO2, 95% Rh for 72 hr. 4. After incubation, 2.5uL of CellTiter-Glo reagent (Promega) was added to the assay plates (column 1-48, rows 1-32) using the Multidrop Combi dispenser. 5. The assay plates were incubated at room temperature for 10 minutes. 6. Luminescence signal was acquired via the ViewLux plate reader (PerkinElmer) using a clear emission filter, 1 sec exposure, and 1x binning settings.
% is set by controls: 0 for no effect and ±100 for the full control effect; potency is the fitted concentration of half-maximal effect.

| SMILES | activity change, negative = cytotoxicity | outcome | Potency |
| --- | --- | --- | --- |
| CCCCCC(=O)N[C@@H](CC(C)C)C(=O)N[C@H](C=O)CCC(=O)O (Hexanoyl-Leu-Glu-aldehyde) | 1.37% (inactive) | – | – |
| C=C1CC[C@@H](Br)C(C)(C)[C@]12CC=C(C)C(=O)C2 | 5.25% (inactive) | – | – |
| COc1cc2c(c(O)c1O)C(=O)c1c(coc1C)C2=O | 8.94% (inactive) | – | – |
| CC(C)[C@]12CC[C@@]3(C)[C@H](C)CC[C@H](O)[C@@]3(CC1)c1cc3c(cc12)[nH]c1ccccc13 | -20.9% (inactive) | – | – |
| CC(C)=CCC/C(C)=C/Cc1cc([C@@H]2CC(=O)c3c(cc(O)c(CC=C(C)C)c3O)O2)ccc1O | -2.42% (inactive) | – | – |
| C=C1CCC2C(C)(C(=O)O)CCC(CC/C(C)=C/C(=O)NC(CCC(N)=O)C(=O)O)[C@@]2(C)C1 (stereo not given in full) | – | inactive | – |
| COC12OC1(C13OC1(OC)C(=O)c1cc4cc(C)oc(=O)c4c(O)c1C3O)C(O)c1c(cc3cc(C)oc(=O)c3c1O)C2=O (stereo not given) | – | inactive | – |
| C/C=C/C1C=CC2CC(C)CC(C)C2C1C(=O)CC(=O)NC(CO)C/C=C/CCCCC (stereo not given) | -14.4% (inactive) | – | – |
| C=C[C@]1(C)CC[C@@H]([C@H](C)C(=O)/C=C/C(C)(C)O)O1 | – | inactive | – |
| C[C@H](c1cnc(N)[nH]1)c1ccc(O)c2[nH]cc(-c3cnc(-c4c[nH]c5ccccc45)c(=O)[nH]3)c12 | – | inactive | – |
| C=C(Cl)[C@](Cl)(CBr)CC[C@@H](Br)C(C)(C)Cl | – | – | 20.9 µM (active) |
| CC[C@@H]1C[C@@]2(CC)OC(=O)[C@@]3(CC)[C@H](CC)[C@@H]1[C@@H]23 | 3.24% (inactive) | – | – |
| C/C=C/c1cc2c(c(=O)o1)C(=O)[C@@H](O)[C@H](C)O2 | 0.0228% (inactive) | – | – |
| C/C(=C\[C@@H](C)CC/C=C/CC/C=C/C(=O)O)[C@H](O)[C@H](C)C(=O)CCCC1CC(=O)NC(=O)C1 | 3.3% (inactive) | – | – |
| O=C1c2c(O)cc(O)cc2OC(c2ccc(O)cc2)C1O (stereo not given) | – | inactive | – |
| COc1c(O)cc2c(c1O)C(=O)c1c(coc1C)C2=O | – | inactive | – |
| COc1cc(C2OCC3C(c4ccc(O)c(OC)c4)OCC23)ccc1O (stereo not given) | – | inactive [at 9.19 µM] | – |
| C/C(=C\[C@H](C)C(=O)CCCC1CC(=O)NC(=O)C1)[C@@H]1OC(=O)/C=C/CC/C=C/[C@H](O)[C@@H](O)[C@@H]1C | – | – | 6.62 µM (active) |
| CO/C=C/C(=O)c1cc2cnc3c(N)cc(=NC(=O)C(C)C)c([nH]1)c23 | – | – | 0.59 µM (active) |
| C=C1[C@@]2(C)CC3C4(C)CCC(O)C(C)(C)C4CCC3(C)[C@]1(C(=O)OC)C(=O)C(C)(O)C2=O (stereo not given in full) | -2.29% (inactive) | – | – |

| SMILES | activity change, negative = cytotoxicity | outcome | Potency |
| --- | --- | --- | --- |
| O=C1OC(CCO)c2cccc(O)c21 (stereo not given) | 7.86% (inactive) | – | – |
| C[C@@]12C[C@@H](C[C@@H]3C(=O)O[C@@H](c4ccoc4)[C@H](OC(=O)c4ccccc4)[C@@H]31)OC2=O | 9.35% (inactive) | – | – |
| O[C@H]1C=C2[C@H]3CN(Cc4cc5c(cc43)OCO5)[C@H]2C[C@@H]1O | – | – | 13.2 µM (active) |
| O=Cc1ccc2n1C[C@]1(OC2)O[C@H](CO)[C@@H](O)[C@@H]1O | 8.25% (inactive) | – | – |
| CC[C@H](C)[C@H]1NC(=O)[C@@H](NC(=O)C(C)C)[C@@H](C)OC(=O)[C@H](COC(=O)CNC(C)=O)NC(=O)[C@@H]([C@@H](C)O)NC(=O)[C@H](Cc2ccccc2)N(C)C(=O)[C@H](c2ccc(OC)cc2)NC1=O (Isobutyryl-T[d(aIle)][Phg(4-OMe)][NMeF][d(aThr)]S([Gly-Ac]); ester 1-C) | 1.84% (inactive) | – | – |
| C=C[C@](Cl)(CBr)CCC=C(C)C | 1.4% (inactive) | – | – |
| CN1CC[C@]23c4ccccc4N[C@H]1[C@]21CCN(C)[C@H]3Nc2ccccc21 | -0.275% (inactive) | – | – |
| C=CC(C)(C)C(=O)[C@@H](C)[C@@H]1CC[C@@](C)(C=C)O1 | 7.94% (inactive) | – | – |
| COc1ccc([C@@H]2CC(=O)c3c(cc(O)c(C/C=C(\C)CCC=C(C)C)c3O)O2)cc1 | -3.45% [at 9.19 µM] (inactive) | – | – |
| C/C(=C\[C@H](C)C(=O)C[C@H](O)CC1CC(=O)NC(=O)C1)[C@@H]1OC(=O)CCCC/C=C/[C@@H](O)C[C@@H]1C | – | – | 9.35 µM (active) |
| C=C1C[C@]23C=CC(=O)[C@@](C)(CCCC(C)C(=O)N[C@@H](CO)C(=O)O)[C@@H]2C[C@@H]1CC3 (stereo not given in full) | – | inactive | – |
| C[C@]12CC[C@]3(C1)[C@H](CC2=O)C[C@@H](OC(=O)c1ccccc1)[C@H]1[C@](C)(C(=O)O)CCC[C@@]13C | – | – | 18.7 µM (active) |
| COc1cc(/C=C/C(=O)OC[C@@H](Cc2ccc(O)c(OC)c2)[C@@H](COC(=O)/C=C/c2ccc(O)c(OC)c2)Cc2ccc(O)c(OC)c2)ccc1O | – | – | 20.9 µM (active) |
| C[C@@]12CCC[C@@](C)(C(=O)O)[C@H]1CC[C@@]13C[C@@H](CC[C@H]12)[C@](C)(O)C3 | 2.48% (inactive) | – | – |
| Cc1occ2c1C(=O)c1c(cc(O)c(O)c1O)C2=O | – | inactive | – |
| CC(=O)N[C@H](C)c1nc(/C=C/C=C/C(=O)CC2CC(=O)CC[C@]2(C)O)cs1 (stereo not given in full) | – | inactive | – |
| CC1=C[C@H]2[C@H]3C(=O)C(c4ccc(O)cc4)=C[C@@]3(c3ccc(O)cc3)[C@@H]1C(=O)[C@]2(C)O | – | – | 0.332 µM (active) |
| C/C=C1/CN2C3CC1C1C=CC(=O)N4c5ccccc5[C@@]3(C[C@@H]2C2=C[C@H]3C5CC6N(CC[C@@]67c6ccccc6N(C2=O)[C@@H]37)C/C5=C/C)[C@H]14 (stereo not given in full) | – | – | 10.5 µM (active) |
| C[n+]1cc2cc(C(N)=O)[nH]c3c(=N)c(Cl)c(N)c1c23 | – | inactive | – |
| C[C@H]1CCC2(OC1)O[C@H]1C[C@H]3[C@@H]4CC(=O)[C@]5(O)C[C@H](O)CC[C@@]5(C)[C@H]4CC[C@@]3(C)[C@H]1[C@H]2C (stereo not given in full) | -18.4% (inactive) | – | – |
